Assay outcomes (PubChem)
This excerpt belongs to a sample that is enriched for hits.
RBX1-CUL1 inh: inhibitors of human ROC1-CUL1 ubiquitin ligase activity | AID 1347404, 2020 | 140,000 tested, 0.6% active | E3 ubiquitin-protein ligase RBX1 (Homo sapiens) + Cullin-1 (Homo sapiens), P62877+Q13616 | inhibition, % at 10 µM | in vitro K48 di-Ub FRET, acceptor:donor ratio, 45 min; in the data active = inhibition above about 25%
Target sequence (P62877 whole entry, looked up): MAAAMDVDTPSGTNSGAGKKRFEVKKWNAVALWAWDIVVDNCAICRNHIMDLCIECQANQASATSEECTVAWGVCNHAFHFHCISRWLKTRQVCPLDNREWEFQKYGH
Target sequence (Q13616 whole entry, looked up): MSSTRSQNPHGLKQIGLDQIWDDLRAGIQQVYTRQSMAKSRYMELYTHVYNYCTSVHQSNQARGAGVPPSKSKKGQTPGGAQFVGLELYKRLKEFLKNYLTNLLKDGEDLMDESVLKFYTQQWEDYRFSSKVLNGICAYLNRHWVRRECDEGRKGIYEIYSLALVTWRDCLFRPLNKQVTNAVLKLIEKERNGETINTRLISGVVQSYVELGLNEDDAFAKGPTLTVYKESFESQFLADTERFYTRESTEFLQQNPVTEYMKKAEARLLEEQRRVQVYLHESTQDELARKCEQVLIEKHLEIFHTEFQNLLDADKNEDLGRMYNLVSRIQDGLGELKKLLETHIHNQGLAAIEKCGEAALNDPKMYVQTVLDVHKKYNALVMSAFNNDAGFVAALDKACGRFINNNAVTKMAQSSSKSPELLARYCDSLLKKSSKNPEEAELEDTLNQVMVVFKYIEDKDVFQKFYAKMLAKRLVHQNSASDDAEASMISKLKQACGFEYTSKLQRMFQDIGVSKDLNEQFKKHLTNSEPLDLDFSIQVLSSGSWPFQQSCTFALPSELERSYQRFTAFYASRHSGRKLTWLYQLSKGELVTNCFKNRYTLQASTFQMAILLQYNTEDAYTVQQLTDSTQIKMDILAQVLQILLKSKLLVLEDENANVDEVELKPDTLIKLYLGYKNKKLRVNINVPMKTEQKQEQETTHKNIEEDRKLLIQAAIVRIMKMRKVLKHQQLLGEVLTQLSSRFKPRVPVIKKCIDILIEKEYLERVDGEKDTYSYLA
Each line names hits and unclear results; the compound was inactive in the other large screens.

CNS(=O)(=O)c1ccc(N2CCN(CCO)CC2)nc1	none
Cc1c(C(=O)O)cccc1-c1ccc(/C=C2\SC(=O)N(CC(=O)Nc3ccc4c(c3)OCO4)C2=O)o1	RBX1-CUL1 inh 26
CCOc1ccc2c(c1)c(=O)c(S(=O)(=O)c1ccc(C)cc1)cn2Cc1ccccc1Cl	none
CCc1cccc2c1=NC(=O)C=2c1sc(Nc2cccc(Cl)c2)nc1O	none
Cc1ccc(N2NC(=O)/C(=C/c3ccccc3OCc3ccccc3)C2=O)cc1Cl	none
C=CCn1c(CNC(=O)c2ccco2)nnc1SCC(=O)Nc1sc2c(c1C#N)CCCC2	none
Cc1ccc(NC(=O)CN2C(=O)c3ccc4c5c(ccc(c35)C2=O)CC4)cc1	RBX1-CUL1 inh 38
COCCOc1ccccc1C(=O)Nc1cccc(C)c1C	none
Cc1ccc2c(c1)-c1ncc(C(=O)c3cc(Cl)ccc3O)cc1CO2	none
Cc1nn(-c2ccc(OC(F)(F)Cl)cc2)c2c1C(C(F)(F)F)(C(F)(F)F)C(C#N)C(N)=N2 (stereo not given)	none
Cn1cccc1/C=N/Nc1nncc(-c2ccccc2)n1	none
COc1ccc(C(=O)NCC2Cc3cc(-c4nc(C)cnc4C)ccc3O2)c(OC)c1 (stereo not given)	none
O=C(Oc1ccc(N2C(=O)CCC2=O)cc1)c1ccccc1	none
COc1ccc(NC(=O)CSc2ncc3c(n2)-c2cc(Cl)ccc2N(Cc2ccccc2F)S3(=O)=O)cc1	RBX1-CUL1 inh 45
Cc1ccc(C(=O)CSc2nnc(-c3ccncc3)n2-c2ccc(C)cc2)cc1	none
COCCCNc1nc2c(c(=O)n(C)c(=O)n2C)n1Cc1ccccc1	none
CCCC1CCc2c(sc(NC(=O)c3cc(C)on3)c2C(N)=O)C1 (stereo not given)	none
COc1cc(/C=C2/SC(=S)N(CC(=O)O)C2=O)ccc1OC(=O)c1ccc(C)cc1	RBX1-CUL1 inh 93.0
COc1cccc(CN2CCCC3(CCN(C(=O)c4cnc(C)cn4)C3)C2)c1 (stereo not given)	none
CCc1cc(=O)[nH]c(-c2cccc(CN(C)Cc3cccc4cnccc34)c2)n1	none
COc1ccc2cc3c(N)c(C(=O)Nc4c(C)cccc4C)sc3nc2c1	none
CC(=O)Nc1nnc(SCc2ccccc2Cl)s1	none
CC(C)(C)C1CCc2c(sc(NC(=O)c3ccco3)c2C(=O)O)C1 (stereo not given)	RBX1-CUL1 inh 39
C=CCn1c(SCC(=O)Nc2sc(C(=O)OCC)c(C)c2C(=O)OCC)nc2scc(-c3ccco3)c2c1=O	none
O=C(OCCOc1ccccc1)C(C(F)(F)F)C(F)(F)F	RBX1-CUL1 inh 85
Cc1c(Cl)cccc1N1C(=O)/C(=C/c2cccn2-c2cccc(C(=O)O)c2)C(=O)NC1=S	RBX1-CUL1 inh 100.5
O=C1NN(c2ccc(I)cc2)C(=O)/C1=C\c1ccccc1OCc1ccccc1	none
Cc1ccccc1COc1ccc(Cl)cc1/C=C1\C(=O)NN(c2ccccc2)C1=O	none
CCOC(=O)c1c(NC(=O)CCCC(=O)O)sc(C)c1-c1ccc(F)cc1	none
CN1CCN(C2CCc3c(Sc4ccc(Cl)cc4)cccc32)CC1 (stereo not given)	none
COc1ccc(CCNC(=S)Nc2c(Cl)cncc2Cl)cc1OC	none
Cc1ccc2nc(-c3ccc(C)c(NC(=O)c4ccc(Br)o4)c3)oc2c1	none
CCN(CCN(C)C)C(=O)C1CC(=O)c2sc(NC(=O)c3cccc(F)c3)nc2C1 (stereo not given)	none
CSc1ccc(/C=N/NC(=O)CCC(=O)Nc2ccc(C)cc2C)cc1	none
CCCn1ccc(-c2cccc(-c3nc(C)cnc3C)c2)n1	none
N=C1C(=O)c2c(N)cccc2C(=O)C1Br (stereo not given)	RBX1-CUL1 inh 102
COc1cc(C(=O)NC(=S)Nc2ccc(-c3nc4ccccc4s3)cc2)cc(OC)c1OC	none
NC(=O)c1ccccc1OCCOc1ccccc1	none
Cc1ccc(NC(=O)C(c2ccncc2)N(Cc2ccccc2)C(=O)CNC(=O)c2ccccc2)cc1 (stereo not given)	none
N#Cc1c(-c2cccs2)cc(-c2cccs2)nc1SCC(=O)Nc1nc2ccccc2s1	none
N#C/C(=C\c1cc(I)cc(I)c1OCc1ccccc1)c1nn(-c2ccccc2)c(N)c1C#N	none
COc1ccccc1NC(=O)CSc1ncc2c(n1)-c1cc(Cl)ccc1N(C)S2(=O)=O	none
COCC1CCCCN1Cc1nc(-c2cc(OC)ccc2OC)oc1C (stereo not given)	none
O=S(=O)(O)c1ccc2ncccc2c1	none
C=CCN1C(=O)/C(=C\c2c(OCC)ccc3ccccc23)SC1=S	none
COc1cccc(C(=O)Nc2cc(C(F)(F)F)ccc2OCCOc2ccccc2)c1	none
Cc1ccc(OCCCOc2ccccc2/C=C2\C(=O)NN(c3ccccc3)C2=O)cc1	RBX1-CUL1 inh 35.8
CC(=O)C1Sc2nnc(-c3ccccc3)n2N=C1C (stereo not given)	none
COCCOC1CCN(c2nncc(-c3ccc(C)o3)n2)CC1	none
COc1ccc(N2CCN(C(=O)CN3C(=O)C4CCCCC4C3=O)CC2)cc1 (stereo not given)	none
COc1ccc(CCNC(=S)Nc2cc(Cl)ccc2Cl)cc1OC	none
